Reference: PubChem BioAssay (NCI)
“And” between values parts separate entries of the source, which are not always exact repeats. Identical values can stand only once. This is part of a sample that, as a whole, favours compounds with a hit. Of some 83,000 tested, about 20% had one in any assay.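 Single-concentration screen, 48 h exposure, 96-well plates. Endpoint: percent growth. Below 10 = active.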 A number with no mark means an inactive call. The source made the active and inactive calls.

system: MDA-MB-468 breast; test: NCI-60 one-dose screen, 48 h (100 = growth as untreated, 0 = no growth, -100 = all killed); details: 10 µM unless noted

Row | SMILES | growth
1 | CC(=O)OC[Si](C)(C)c1ccccc1 | 95.3%
2 | CCc1cc(O)ccc1Nc1cc(-c2ccc(-n3cccn3)cc2)[nH]n1 | 58.8%
3 | COc1cc(/C(=C2/O[C@@H]([C@H]3COC(C)(C)O3)[C@H]3OC(C)(C)O[C@@H]23)c2ccc3ccccc3c2)cc(OC)c1OC | 51.2%
4 | CCOc1ccc([C@H]2C(C(=O)c3ccc(Cl)cc3)C3(N[C@@H]2c2ccccc2)C(=O)Nc2ccc(Br)cc23)cc1 (stereo not given in full) | -17.1% (active)
5 | Cc1cnc(NC(=O)Nc2cc(Br)c(C)cc2OC[C@@H]2CNCCO2)cn1 | -26.7% (active)
6 | O=C(CSc1nnc(-c2ccc(Cl)cc2)o1)Nc1ccc(C(=O)/C=C/c2ccc(Cl)cc2)cc1 | 116%
7 | O=c1[nH]c(=O)n(C2OC(CO)C(O)C2O)cc1I (stereo not given) | 102% and 123%
8 | CC1=NOC(=O)/C1=C\c1ccc(O)cc1 | 103%
9 | CCOC(=O)c1sc(NS(=O)(=O)c2ccccc2)nc1C | 106%
10 | N[C@@H]1CCN(C(=O)c2cc3cc(Cl)c(F)c(F)c3[nH]2)C1 | 81.6%
11 | CC1(c2ccccc2Cl)NC(=O)NC1=O (stereo not given) | 96.7%
12 | CC[C@@H](C(=O)[C@@H](C)[C@@H](O)[C@H](C)[C@@H]1O[C@@H]([C@@H](CC)C(=O)NCCc2ccc(F)cc2)CC[C@@H]1C)C1O[C@]2(C=CC(=O)[C@]3(CC[C@@](C)([C@H]4CC[C@](O)(CC)[C@H](C)O4)O3)O2)[C@H](C)C[C@@H]1C (stereo not given in full) | 13.5%
13 | COc1c(O)cc2c(c1CC=C(C)C)OC(=O)c1c(cc(O)c(CC=C(C)C)c1O)O2 | 27.9%
14 | COc1cccc(/C(C#N)=C/c2nc3c(N4CCOCC4)nc(Cl)nc3n2C)c1 | -63% (active)
15 | Cc1cc(N2CCN(C)CC2)nc(NC2CCCC(Nc3ccnc4cc(Cl)ccc34)C2)n1 (stereo not given) | -52.1% (active)
16 | O=C1c2ccccc2-c2c1c1ccncc1c(=O)n2CCCn1ccnc1 | 28%
17 | CCOC(=O)Nc1ccc2c(c1)C(=O)N(CC)c1ccccc1O2 | -3.61% (active)
18 | CN(C)CCCOc1cccc(NC2=C(Cl)C(=O)C(Nc3cccc(OCCCN(C)C)c3)=C(Cl)C2=O)c1 | -57.3% (active)
19 | COc1ccc2c(c1)C(c1cc(OC)c3c(c1)OCO3)C1=C(COC1=O)N2 (stereo not given) | -14.4% (active)
20 | Cc1cc(N=O)cc(C(C)(C)C)c1O | 91%

Row | SMILES | growth
21 | COc1ccc2c(c1)C(=O)c1c-2c(OCCN2CCCCC2)nc2ccc(OC)cc12 | -10.6% (active)
22 | O=C1CN(Cc2ccc(C(=O)NO)cc2)C(=O)[C@@H](Cc2ccccc2)N1 | 109%
23 | C=C1CC2(OC1=O)C(=O)Nc1ccccc12 (stereo not given) | -11.5% (active)
24 | CC1=C([Se]CC(OC(=O)[C@@H](CSSC(C)(C)C)NC(=O)C(C)(C)C)C(=O)NCCCCCC(=O)OCc2ccccc2)C(=O)c2ccccc2C1=O (stereo not given in full) | -21.9% (active)
25 | CC1=C(C(=O)Nc2ccccc2)C(c2ccc3c(c2)OCO3)NC(=S)N1 (stereo not given) | 108%
26 | Cc1cc2c(F)c(Oc3ncnc(Nc4ccc(N5C[C@@H](C)N[C@@H](C)C5)cc4)c3C#N)cc(F)c2[nH]1 | -5% (active)
27 | COC1/C=C/OC2(C)Oc3c(C)c(O)c4c(O)c(c(C=NOC(c5ccccc5)c5ccccc5)c(O)c4c3C2=O)NC(=O)/C(C)=C/C=C/C(C)C(O)C(C)C(O)C(C)C(OC(C)=O)C1C (stereo not given) | 3.6% (active)
28 | Cc1ccc(NC(=S)N2CCOCC2)cc1C | 83.5%
29 | CCOC(=O)CC(=O)OC | 102%
30 | O=c1oc2ccc([N+](=O)[O-])cc2cc1Br | 101%
31 | COC(=O)CCC1=C(C)C2=NC1=CC1=NC(=CC3=NC(=Cc4[nH]c(/c(=C(/C)O)c4C)=C2)C(C(C)=O)=C3C)C(C)=C1CCC(=O)OC | 108%
32 | Cn1cc(C=O)c2ccccc21 | 100%
33 | COc1ccc(Nc2nc(Nc3cc(C)[nH]n3)c3cc(OC)c(OC)cc3n2)cc1 | -69.9% [20 µM] (active)
34 | Cc1cc(C)c(NC(=O)c2sc3nc4c(cc3c2N)CCCCCC4)c(C)c1 | 40.1%
35 | CC/C=C/C/C=C/C/C=C/C/C=C/C/C=C/C/C=C/CCC(=O)Nc1ccn([C@@H]2O[C@H](CO)[C@@H](O)C2(F)F)c(=O)n1 | 21.5%
36 | CC1=Nc2cnc(Nc3ccc(N4CCCCC4)cc3)nc2Nc2ccccc21 | 54.9%
37 | O=C(O)c1cc2ccccc2s1 | 112%
38 | Cn1cc(-c2csc(-c3cn(CCCN4CCCCC4)c4ccc(Br)cc34)n2)c2cccnc21 | 15.2%
39 | Oc1c(CNCCNCc2cc(Cl)cc(Cc3ccccc3)c2O)cc(Cl)cc1Cc1ccccc1 | 24.2%
40 | c1c(-c2cc(C3CC3)[nH]n2)n[nH]c1C1CC1 | 95.4%
